Test results from the supplement of paper PMC12350171.
Structures can show the parent of a compound that is named as a salt.

What was measured:
Settings in all cases: 20 µM
[1] = system: Salmonella enterica typhimurium; assay: growth AUC normalised to DMSO control (fraction of control); higher = less growth inhibition, active = hit call of the paper
Outline: (§1)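 After two anaerobic passages, pathogens were added at a starting OD578 of 0.01 to pre-reduced mGAM plates holding compound at 20 μM with 1% DMSO; hemin and NAD were supplemented for Haemophilus parainfluenzae. Sealed with breathable membranes, plates were read at OD578 hourly for 24 h, in three biological replicates. The trapezoidal rule, applied up to the exponential-to-stationary transition, gave the growth-curve AUC, which was normalised to DMSO controls on the same plate.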

[2] = system: Shigella flexneri; assay: as above
Outline: as §1

[3] = system: Vibrio cholerae; assay: as above
Outline: as §1

[4] = system: Yersinia pseudotuberculosis; assay: as above
Outline: as §1

[5] = system: P. vulgatus RND KO; assay: growth AUC normalised to DMSO control (median) (fraction of control); higher = less growth inhibition, active = hit call of the paper
Outline: (§2)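 Each strain went through two overnight passages under anaerobic conditions before growth in mGAM in 96-well plates, starting at OD578 0.01, with each compound from the approved-drug library at 20 μM and 1% DMSO. Inside an anaerobic incubator, OD578 was recorded every hour for 24 h. Growth curves were cut off at entry into stationary phase, and the area under the curve was calculated by the trapezoidal rule and normalised to vehicle wells on the same plate. Reported values are medians of three biological replicates.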

[6] = system: P. vulgatus WT; assay: as above
Outline: as §2

[7] = system: S. enterica typhimurium WT; assay: as above
Outline: as §2

[8] = system: S. enterica typhimurium tolC KO; assay: as above
Outline: as §2

Measured: growth AUC normalised to DMSO control
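Wherever growth AUC normalised to DMSO control (median) is given: active when median AUC fell below 0.1.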

C#CCN(C)Cc1ccccc1 [Pargyline hydrochloride]
inactive: [1] 0.964 | [2] 1.03 | [3] 0.942 | [4] 0.994 | [5] 1.01 | [6] 1 | [7] 1 | [8] 1.01

O=C(c1ccccc1)c1ccc2n1CCC2C(=O)O (stereo not given) [Ketorolac tromethamine]
inactive: [1] 0.986 | [2] 0.972 | [3] 0.97 | [4] 0.983 | [5] 0.997 | [6] 1.01 | [7] 1.01 | [8] 1

CN(C)CCOC1=Cc2ccccc2Sc2ccc(Cl)cc21 [Zotepine]
inactive: [1] 1.01 | [2] 1 | [3] 0.877 | [4] 1 | [5] 0.935 | [6] 0.874 | [7] 1.01 | [8] 0.959

Cc1noc(NS(=O)(=O)c2ccc(N)cc2)c1C [Sulfisoxazole]
inactive: [1] 0.995 | [2] 1 | [3] 1.03 | [4] 0.971 | [5] 1 | [6] 1.05 | [7] 0.997 | [8] 0.98

COc1cccc(N(C)C(=S)Oc2ccc3c(c2)CCCC3)n1 [Liranaftate]
inactive: [1] 1.02 | [2] 1.03 | [3] 1.01 | [4] 1.01 | [5] 1.03 | [6] 1.07 | [7] 0.996 | [8] 0.909

CNC1(C)C2CCC(C2)C1(C)C (stereo not given) [Mecamylamine hydrochloride]
inactive: [1] 1.02 | [2] 1 | [3] 0.976 | [4] 1.02 | [5] 1.09 | [6] 1.09 | [7] 1.02 | [8] 1.02

N[C@H]1CONC1=O [(S,-) Cycloserine]
inactive: [1] 1.01 | [2] 1.03 | [3] 1.04 | [4] 1.04 | [5] 0.897 | [6] 0.954 | [7] 0.997 | [8] 0.996

Nc1nc(N)c2nc(-c3ccccc3)c(N)nc2n1 [Triamterene]
inactive: [1] 0.942 | [2] 1.06 | [3] 0.99 | [4] 0.95 | [5] 0.973 | [6] 0.971 | [7] 0.954 | [8] 0.939

c1cnc(N2CCN(Cc3ccc4c(c3)OCO4)CC2)nc1 [Piribedil]
inactive: [1] 1 | [2] 1.03 | [3] 0.999 | [4] 1.01 | [5] 1.07 | [6] 1.09 | [7] 0.984 | [8] 1

Oc1c(I)cc(Cl)c2cccnc12 [Clioquinol]
active: [6] 0.0312
inactive: [1] 1.03 | [2] 0.996 | [3] 1.07 | [4] 1.01 | [5] 0.134 | [7] 1.01 | [8] 0.55

CN1C(C(=O)Nc2ccccn2)=C(O)c2ccccc2S1(=O)=O [Piroxicam]
inactive: [1] 0.973 | [2] 0.995 | [3] 0.892 | [4] 1.01 | [5] 1.01 | [6] 1.04 | [7] 1.01 | [8] 0.977

CC(=O)Nc1ccc(O)cc1 [Acetaminophen]
inactive: [1] 0.992 | [2] 0.99 | [3] 0.997 | [4] 0.996 | [5] 1.02 | [6] 1.01 | [7] 1 | [8] 0.998

CC[C@H]1OC(=O)[C@H](C)[C@@H](O[C@H]2C[C@@](C)(OC)[C@@H](O)[C@H](C)O2)[C@H](C)[C@@H](O[C@@H]2O[C@H](C)C[C@H](N(C)C)[C@H]2O)[C@](C)(O)C[C@@H](C)/C(=N\OCOCCOC)[C@H](C)[C@@H](O)[C@]1(C)O [Roxithromycin]
inactive: [4] 0.954 | [7] 0.899
active: [1] 0.84 | [2] 0.82 | [3] 0.0242 | [5] 0.0176 | [6] 0.0119 | [8] 0.0779

O=C(NCCO[N+](=O)[O-])c1cccnc1 [Nicorandil]
inactive: [1] 0.995 | [2] 0.99 | [3] 0.991 | [4] 0.999 | [5] 0.986 | [6] 0.996 | [7] 1.01 | [8] 1.01

CC(=O)N(CC(O)CO)c1c(I)c(C(=O)NCC(O)CO)c(I)c(C(=O)NCC(O)CO)c1I (stereo not given) [Iohexol]
inactive: [1] 0.997 | [2] 0.968 | [3] 0.995 | [4] 1 | [5] 1.01 | [6] 0.978 | [7] 0.999 | [8] 1.01

CN(C)[C@@H]1C(=O)C(C(N)=O)=C(O)[C@@]2(O)C(=O)C3=C(O)c4c(O)ccc(Cl)c4[C@@H](O)[C@H]3C[C@@H]12 [Demeclocycline hydrochloride]
active: [1] 0.00255 | [2] 0.0177 | [3] 0.056 | [4] 0.0357 | [5] 0.015 | [6] 0.0137 | [7] 0.00782 | [8] 0.00561

Nc1ncnc2c1ncn2[C@@H]1O[C@H](CO)[C@@H](O)[C@@H]1O [Vidarabine]
inactive: [1] 0.988 | [2] 0.984 | [3] 0.975 | [4] 0.829 | [5] 0.971 | [6] 0.977 | [7] 0.99 | [8] 0.995

N[C@@H](Cc1cc(I)c(Oc2ccc(O)c(I)c2)c(I)c1)C(=O)O [Liothyronine]
inactive: [1] 0.985 | [2] 0.951 | [3] 0.981 | [4] 0.976 | [5] 0.987 | [6] 0.984 | [7] 1.01 | [8] 1

Clc1cccc(Cl)c1NC1=NCCN1 [Clonidine hydrochloride]
inactive: [1] 1.01 | [2] 1.02 | [3] 1.03 | [4] 1.01 | [5] 0.998 | [6] 1.04 | [7] 0.996 | [8] 1.01

CC(=O)/N=c1/sc(S(N)(=O)=O)nn1C [Methazolamide]
inactive: [1] 0.99 | [2] 1.04 | [3] 1.05 | [4] 0.979 | [5] 1.07 | [6] 1.06 | [7] 1.01 | [8] 1.02

CC(=O)O[C@@]12CO[C@@H]1C[C@H](O)[C@@]1(C)C(=O)[C@H](O)C3=C(C)[C@@H](OC(=O)[C@H](O)[C@@H](NC(=O)OC(C)(C)C)c4ccccc4)C[C@@](O)([C@@H](OC(=O)c4ccccc4)[C@H]21)C3(C)C [Docetaxel]
inactive: [1] 0.995 | [2] 0.982 | [3] 1.07 | [4] 1.04 | [5] 0.904 | [6] 0.92 | [7] 1 | [8] 1

CCN(CC)CCc1nc(-c2ccccc2)no1 [Oxolamine citrate salt]
inactive: [1] 0.99 | [2] 1.01 | [3] 1.04 | [4] 1.03 | [5] 0.97 | [6] 0.98 | [7] 1.01 | [8] 1.01

CCc1ccc(CCOc2ccc(CC3SC(=O)NC3=O)cc2)nc1 (stereo not given) [Pioglitazone]
inactive: [1] 0.967 | [2] 0.958 | [3] 0.911 | [4] 0.922 | [5] 0.994 | [6] 0.992 | [7] 0.996 | [8] 0.993

CCOC1O[C@H]([C@@H](COCc2ccccc2)OCc2ccccc2)[C@H](OCc2ccccc2)[C@H]1O (stereo not given in full) [Tribenoside]
inactive: [1] 1 | [2] 1.01 | [3] 1 | [4] 0.988 | [5] 0.946 | [6] 0.987 | [7] 1.01 | [8] 0.959

CC[N+](C)(C)c1cccc(O)c1 [Edrophonium chloride]
inactive: [1] 1.01 | [2] 1 | [3] 1.02 | [4] 0.964 | [5] 1.02 | [6] 1.02 | [7] 1.01 | [8] 0.992

Cc1ccc(Cl)c(Nc2ccccc2C(=O)O)c1Cl [Meclofenamic acid sodium salt monohydrate]
inactive: [1] 1 | [2] 0.954 | [3] 0.891 | [4] 0.981 | [5] 0.859 | [6] 0.903 | [7] 1.01 | [8] 1.01

CC(=O)CC(c1ccccc1)c1c(O)c2ccccc2oc1=O (stereo not given) [Warfarin]
inactive: [1] 0.999 | [2] 0.996 | [3] 0.945 | [4] 0.999 | [5] 1 | [6] 1.03 | [7] 0.999 | [8] 0.988

S=c1[nH]cnc2nc[nH]c12 [Mercaptopurine]
inactive: [1] 0.997 | [2] 1.01 | [3] 1 | [4] 0.987 | [5] 1.01 | [6] 1 | [7] 1 | [8] 0.998

CN(C)CCC(c1ccccc1)c1ccccn1 (stereo not given) [Pheniramine maleate]
inactive: [1] 0.996 | [2] 1.04 | [3] 0.997 | [4] 1.01 | [5] 1.01 | [6] 1.02 | [7] 0.999 | [8] 1.01

CCCCNc1cc(C(=O)O)cc(S(N)(=O)=O)c1Oc1ccccc1 [Bumetanide]
inactive: [1] 0.969 | [2] 0.991 | [3] 0.982 | [4] 0.995 | [5] 1.01 | [6] 1.01 | [7] 0.996 | [8] 0.991
